Laboratory results published in PubChem BioAssay AID504434 (National Center for Advancing Translational Sciences (NCATS), 2011).
Inconclusive results are not listed. A number with no mark means an inactive call. Active and inactive are the calls of the source. Calls come from the whole dose curve; as a rule, active = well fitted curve in the direction sought with a large enough effect; inconclusive = small, poorly fitted or top-dose-only effect, or effect the other way, or another doubt; inactive = no such curve, though single readings can be large or run the other way.

Experiment: Secondary Assay for lipid storage modulators: AML12 cell LDSA assay for probe SAR
Conditions: AML12 lipid droplet accumulation, BODIPY 493/503 imaging, oleate; series mostly up to 46.1 µM; activity change, negative = inhibition: at the top concentration
From the text: NIH Molecular Libraries Probe Production Centers Network [MLPCN] NIH Chemical Genomics Center [NCGC] MLPCN Grant: 1 R03 MH085686-01 Assay Submitter (PI): Beller, Mathias; Max-Planck-Institut fur Biophysikalische Chemie NCGC Assay Overview: Storing lipids as a reservoir for energy or the anabolism of elementary metabolites is a common feature of probably all cells and is conserved from bacteria to humans. The universal cellular lipid storage organelle is the so-called lipid storage droplet (LD). Although ubiquitous, LDs share a simple structure composed of a hydrophobic core that harbors the storage lipids, which is shielded by a droplet-specific phospholipid monolayer to which proteins are attached. The current model of LD biogenesis involves an incorporation of the lipid core into the membrane leaflets of the endoplasmic reticulum (ER) followed by a subsequent budding-like maturation of a LD, which ultimately pinches off. Once released, LD volume can increase by localized lipogenesis or fusion of existing droplet. Storage lipids are re-mobilized enzymatically by lipase activity. Lipase regulation in the adipocyte is heavily studied and involves multiple components including catecholamine signaling, the LD-associated proteins Perilipin and comparative gene identification (CGI-58) and at least two lipases named hormone sensitive lipase (HSL) and adipocyte triglyceride lipase (ATGL). LD regulation outside of the adipocyte is poorly understood and only few components are known. However, there is an urgent need to learn more about ectopic fat depots as mislocalized storage of lipids, for example in the liver or muscle, is an eminent health problem associated with insulin resistance or the metabolic syndrome.
NCGC Assay Protocol Summary: The assay was performed with AML12 cells, using an oleic acid feeding protocol similar to the S3 assay. We dispensed 4 uL of cells to give 700 cells/well into Greiner bio-one 1,536-well plates (black walled, clear bottom). Triacsin C (Sigma-Aldrich T-4540), an inhibitor of long-chain fatty acyl CoA synthetase that blocks synthesis of triglycerides, was used as a positive control for lipid under-storage using a final concentration of 20 uM. The orexin antagonist, SB408124 - previously identified to stimulate lipid over-storage, was used as a positive control for lipid over-storage using a final concentration of 20 uM. A total of 23 nL of compound solution of different concentrations were transferred to the assay plates using a Kalypsys pin tool equipped with a 1,536-pin array containing 10-nL slotted pins (FP1S10, 0.457-mm diameter, 50.8 mm long; V&P Scientific). One microliter of oleic acid was added (400 uM final concentration), and the plate was lidded with stainless steel rubber gasket lined lids containing pinholes. After 18-24 h incubation at […] and 95% humidity, 4 uL of the dyes BODIPY 493/503 (Molecular Probes) and the Cell Tracker Red CMTPX dye (Molecular Probes) were added to the wells to stain lipid droplets and enumerate cell number, respectively. Fluorescence was detected by excitation of the fluorophores with a 488-nm laser on an Acumen Explorer (TTP Lab Tech). The total intensity in channel 2 (500-530 nm) reflected lipid droplet accumulation. Cells were detected using channel 3 (575-640 nm) with 5-um width and 100-um depth filters. The ratio of the number of objects in PMT channel 2 over the number of objects in PMT channel 3 was also calculated. Percent activity was computed relative to an internal control (100% inhibited lipid droplet deposition due to the presence of 20 uM Triacsin C), which was added to 32 wells/plate.
With `CCn1c(C(=O)NCCc2ccc(OC)cc2)cc2sccc21` the “activity change, negative = inhibition” value was -5.26%. With `COc1ccc(Cl)cc1NC(=S)N1CCN(c2ccccc2)CC1` the “activity change, negative = inhibition” value was -22.9%. For `COc1ccc(NC(=S)N2CCN(c3cccc(Cl)c3)CC2)c(OC)c1`, the “activity change, negative = inhibition” value was 15.7%. In the case of `O=C(NC1CCCc2c1cnn2-c1ccc(F)cc1F)C1CCCCC1` (centres undefined), the “activity change, negative = inhibition” value is reported as 5.26%. For `O=C(NC1CCCc2c1cnn2-c1ccc(F)cc1F)c1cccc(=O)[nH]1` (centres undefined), the “activity change, negative = inhibition” value was -22.4%. With `O=C(NC1CCCc2c1cnn2-c1ccc(F)cc1F)c1cnon1` (centres undefined) the “activity change, negative = inhibition” value was -39.5%. With `Cc1ccc(-c2cnc(SCC(=O)Nc3nc(C)cs3)n2Cc2ccco2)cc1` the “activity change, negative = inhibition” value was -24.1%. For `CN(C)CC(=O)NC1CCCc2c1cnn2-c1ccc(F)cc1F` (centres undefined), the “activity change, negative = inhibition” value was 5.26%. With `O=C(NC1CCCc2c1cnn2-c1ccc(F)cc1F)c1c(F)cccc1Cl` (centres undefined) the “activity change, negative = inhibition” value was 0%. For `CCOc1ccc(NC(=O)NC2(C(=O)N3CCCCC3)CCCCC2)cc1`, the “activity change, negative = inhibition” value was -27.8%. For `CCOC(=O)C1CCN(C(=O)C(C)(C)NC(=O)Nc2ccc([N+](=O)[O-])cc2)CC1`, the “activity change, negative = inhibition” value was -39.6%. For `CCOC(=O)C1CCN(C(=O)C(C)(C)NC(=O)Nc2ccc(OC)c(Cl)c2)CC1`, the “activity change, negative = inhibition” value was -44.8%. For `COc1ccc(CCNC(=O)c2cc3sccc3n2Cc2ccc(F)cc2)cc1OC`, the Potency was 3.15 µM (active). For `CCOC(=O)C1CCN(C(=O)C(C)(C)NC(=O)Nc2cccc(-c3csc(C)n3)c2)CC1`, the “activity change, negative = inhibition” value was -30.2%.
